Data reported in PubChem BioAssay AID1491 (National Center for Advancing Translational Sciences (NCATS), 2009).
Where “and” joins values, the source holds several entries; their conditions need not be identical. Equal values may be shown once. Records with an inconclusive call do not appear. Unmarked numbers belong to inactive results. Calls of active or inactive are those of the source. The call rests on the fitted dose curve; in most records, active means well fitted inhibition curve with a large enough effect in the main read-out, with a control signal flat; inconclusive means small, poorly fitted or top-dose-only effect, or a change in a side signal; inactive means flat fitted curve, though single readings scatter.

Each compound was assayed against Neuropeptide S receptor (Homo sapiens) (UniProt Q6W5P4) (assay: Confirmation Concentration-Response Assay for Antagonists of the Neuropeptide S Receptor: cAMP Signal Transduction). Conditions: CHO-NPSR cells, cAMP TR-FRET, antagonist mode; series mostly up to 22.3 µM; activity change, negative = inhibition: at the top concentration.
Chain of Neuropeptide S receptor (Homo sapiens) (Q6W5P4 whole entry, looked up): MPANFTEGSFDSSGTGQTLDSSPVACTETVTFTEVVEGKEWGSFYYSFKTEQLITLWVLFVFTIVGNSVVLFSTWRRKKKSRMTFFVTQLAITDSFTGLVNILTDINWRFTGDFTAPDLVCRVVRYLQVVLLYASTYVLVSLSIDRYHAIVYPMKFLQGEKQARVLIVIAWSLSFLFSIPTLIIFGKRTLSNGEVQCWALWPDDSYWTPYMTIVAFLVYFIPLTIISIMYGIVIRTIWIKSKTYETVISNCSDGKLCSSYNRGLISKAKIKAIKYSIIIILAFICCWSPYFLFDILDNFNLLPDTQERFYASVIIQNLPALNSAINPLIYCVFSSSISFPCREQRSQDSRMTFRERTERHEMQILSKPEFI
Summary of the method: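 LANCE TR-FRET cAMP read-out: 665/620 nm emission ratio, with the 620 nm donor channel also reported, after 2 h RT detection. Stably transfected CHO-NPSR cells got compound titrations and 100 nM NPS in stimulation reagent for 60 min at 37C. IC50 came from Hill fits.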
Potency means the concentration at half of the fitted maximal effect.
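Wherever activity change, negative = inhibition is given: 0% = DMSO with NPS and full inhibition = wells lacking NPS.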

| SMILES | Potency | activity change, negative = inhibition |
| --- | --- | --- |
| CC1CCCCN1S(=O)(=O)c1ccc(C(=O)Nc2sccc2C(N)=O)cc1 (stereo not drawn) | 12.6 µM (active) and 14.1 µM (active) | – |
| S=C(Nc1ccccc1)Nc1nccs1 | – | -6.4% |
| Cc1cc(N/N=C/c2ccccc2[N+](=O)[O-])nc(-n2nc(C)cc2C)n1 | – | -5.67% |
| Cc1nc(NC(=S)Nc2ccccc2)sc1C | – | -7.56% |
| CCOc1ccc(N2C(=O)CC(NCCc3ccncc3)C2=O)cc1 (stereo not drawn) | – | 15% |
| Cc1ccc(NC(=S)NNC(C)(C)C)cc1 | – | -2.61% |
| COc1cccc(C2c3c(ncn(CCN4CCOCC4)c3=N)Oc3ccc4ccccc4c32)c1 (stereo not drawn) | 2.51 µM (active) and 10 µM (active) | – |
| COc1cccc(C2c3c(ncn(-c4ccccc4)c3=N)Oc3ccc4ccccc4c32)c1OC (stereo not drawn) | 4.47 µM (active) | – |
| N#Cc1c(-c2ccccc2)c(-c2ccccc2)nn(CC(=O)NNC(=O)Nc2ccc(Cl)c(Cl)c2)c1=O | – | -5.78% |
| O=C(Nc1ccc(Oc2c(F)c(F)c(F)c(F)c2F)cc1)OC1CCN2Cc3ccccc3N=C12 (stereo not drawn) | 11.2 µM (active) | – |
| CS(=O)(=O)c1nc(-c2ccccc2)cc(C(F)(F)F)n1 | 7.94 µM (active) | – |
| COc1cccc(C2c3c(ncn(CCCN4CCOCC4)c3=N)Oc3ccc4ccccc4c32)c1 (stereo not drawn) | 14.1 µM (active) | – |
| COC(=O)/C(=C1/Oc2cc(C)oc(=O)c2S1)C(F)(F)F | – | -13.3% |
| O=[N+]([O-])c1cc2c(cc1/C=N/n1c(-c3ccccc3)n[nH]c1=S)OCO2 | – | -1.53% |
| CC1(C)Cc2c(c(N3CCOCC3)nc3sc4c(NCC5CCCO5)nnnc4c23)CS1 (stereo not drawn) | – | -12.8% |
| COc1ccccc1C1c2c(ncn(-c3ccccc3)c2=N)Oc2ccc3ccccc3c21 (stereo not drawn) | 17.8 µM (active) | – |
| CCCCCN1C=CC=C/C1=C\C=C(C#N)C#N | – | -10.9% |
| Cc1oc2c(c1C(=O)NCc1cccnc1)C(=O)c1ccccc1C2=O | – | -5.45% |
| O=C(Nc1nccs1)C1CCCN1S(=O)(=O)c1ccc(Cl)cc1 (stereo not drawn) | – | 1.4% |

| SMILES | Potency | activity change, negative = inhibition |
| --- | --- | --- |
| Cc1ccc(-c2ccc(/C=C3\C(=O)ON=C3c3ccccc3)o2)c([N+](=O)[O-])c1 | 2.82 µM (active) | – |
| COc1ccccc1-c1nnc(SC2CCc3ccccc3NC2=O)s1 (stereo not drawn) | – | -30% |
| Nn1c(COc2ccccc2)nnc1SCc1cc(=O)[nH]c2ccccc12 | – | 8.5% |
| CCOc1ccccc1NC1=CC(=O)CC(c2ccccc2)C1 (stereo not drawn) | – | -1.81% |
| Cc1cc(OCC(=O)c2ccc(Br)cc2)ccc1N1C(=O)CCC1=O | – | -12.9% |
| C=CCn1c(SCCN2C(=O)c3ccccc3C2=O)nc2scc(-c3ccccc3)c2c1=O | – | -9.23% |
| CN(C)C(=S)N=Nc1[nH]c2ccccc2c1O | 10 µM (active) | – |
| O=C(CSc1cccc[n+]1[O-])Nc1ccccc1Oc1ccccc1 | – | -6.76% |
| CCOc1ccc(-n2c(=S)sc3c(=O)[nH]c(SCC(=O)C(C)(C)C)nc32)cc1 | 7.08 µM (active) | – |
| C=CC1(C)CC(=O)C2(O)C(C)(O1)C(OC(C)=O)C(O)C1C(C)(C)CCC(O)C12C (stereo not drawn) | – | 6.07% [at 0.188 µM] |
| N=c1c2c(ccn1Cc1ccccc1)Oc1ccc3ccccc3c1C2c1ccccc1 (stereo not drawn) | 2 µM (active) | – |
| C/C(=N\Nc1ncc(Cl)cc1Cl)c1ccccn1 | 5.62 µM (active) | – |
| Cc1cccc(N2CCN(C(=O)c3ccc(CNc4c(N5CCC(C)CC5)c(=O)c4=O)cc3)CC2)c1C | – | -16.2% |
| COc1ccc(OC)c(C2C(C(=O)Nc3nc4ccccc4s3)=C(C)NC3=C2C(=O)CCC3)c1 (stereo not drawn) | 2.82 µM (active) | – |
| O=C(O)c1cccc(Nc2ncnc3ccccc23)c1 | – | 8.17% |
| O=C(Nc1cc(=O)[nH]c2nc(-c3ccc(Cl)cc3)nn12)c1ccccc1 | 3.98 µM (active) | – |
| N=c1c2c(ncn1-c1ccccc1)Oc1ccc3ccccc3c1C2c1ccc2c(c1)CCO2 (stereo not drawn) | 1.12 µM (active) | – |
| O=C(NCCCN1CCOCC1)c1cc2c(=O)[nH]c3ccccc3c2s1 | – | 6.75% |
| Oc1ccc(N=Nc2nccs2)c(O)c1 | – | -6.18% |
